Records with an inconclusive call do not appear. The source made the active and inactive calls. Unless noted, calls follow the shape of the dose curve; as a rule, active = well fitted curve in the direction sought with a large enough effect in the repeat runs; inconclusive = weak or mixed curves; inactive = no such curve, though single readings can be large; an effect the other way counts as inactive or inconclusive.

Assay [1] in a line: qHTS assay to identify small molecule agonists of the vitamin D receptor (VDR) signaling pathway - cell viability counter screen (AID 743224). Also: series mostly up to about 63 µM; nearly all actives have a fitted effect of over 50% in size. Summed up:
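Viability is measured in the same wells as the VDR-bla reporter assay: after 16 h compound treatment and 2 h substrate loading, CellTiter-Glo is added and luminescence read 30 min later.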
Background: In qHTS, concentration-response curves come from the screen itself.

Assay [2] is described as follows: qHTS assay to identify small molecule antagonists of the vitamin D receptor (VDR) signaling pathway - cell viability counter screen (AID 743225). Also: nearly all actives have a fitted effect of over 50% in size. Summed up: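 VDR-UAS-bla HEK 293T cells were plated and incubated 4 h at 37C, then dosed with compound plus 3 nM (final) 1-alpha,25-dihydroxyvitamin D3 for 16 h. After the 2 h beta-lactamase read, viability in the same wells was read as CellTiter-Glo luminescence after 30 min at room temperature.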

The nature of assay [3]: qHTS assay to identify small molecule agonists of the NFkB signaling pathway (AID 1159509; active = well fitted curve in the direction sought with a large enough effect in the signal ratio in the repeat runs, not every such curve was filed as active; the % refers to the signal ratio; also: series mostly up to about 61 µM). Summed up:
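After overnight attachment, reporter cells received test compounds, DMSO or positive controls and were incubated 5 hr at 37 C. FRET substrate was then added for 1.5 hr at room temperature before dual-emission fluorescence reading.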

Assay [4] can be described thus: qHTS assay to identify small molecule agonists of the NFkB signaling pathway - cell viability counter screen (AID 1159515; calls by dose curve; also: series mostly up to about 61 µM; nearly all actives have a fitted effect of over 55% in size). Summed up:
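Multiplexed viability readout: after the 5 hr compound exposure and 1.5 hr FRET substrate step, CellTiter-Glo reagent went into the same NFkB-bla ME-180 wells; ATP luminescence was measured after 30 min at room temperature.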

Assay [5] in a line: qHTS assay to identify small molecule agonists of the endoplasmic reticulum stress response signaling pathway (AID 1159516; active = well fitted activation curve with a large enough effect in the signal ratio in the repeat runs, not every such curve was filed as active; the % refers to the signal ratio). Summed up:
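Tox21 10K library screened in quantitative HTS format on ESRE-bla HeLa cells, a beta-lactamase reporter under ER stress response element control; 5 hr treatment, FRET read.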

Assay [6] is described as follows: qHTS assay to identify small molecule antagonists of the retinoid-related orphan receptor gamma (ROR-gamma) signaling pathway - cell viability counter screen (AID 1159520). Also: nearly all actives have a fitted effect of over 50% in size. Summed up: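 Tet-on ROR gamma CHO cells (1,000/well) were plated 4 hr, given compounds in DMSO for 2 hr at 37 C, then induced with 1 uM final doxycycline for 16 hr. Viability was read as ATP by CellTiter-Glo luminescence after 30 min.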

Assay [7] has as its target Nuclear receptor ROR-gamma (Homo sapiens) (UniProt P51449). As to the kind of experiment: qHTS assay to identify small molecule antagonists of the retinoid-related orphan receptor gamma (ROR-gamma) signaling pathway (AID 1159521; also: nearly all actives have a fitted effect of over 50% in size; also: potency is read from the fitted curve at half-maximal effect). Summed up:
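Tet-on ROR-gamma CHO cells with ROR response element-luciferase reporter; compounds added 2 hr before 1 uM doxycycline induction, then 16 hr at 37 C. Antagonism scored as decreased ONE-Glo luminescence.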

Assay [8] can be described thus: qHTS assay to identify small molecule agonists of the AP-1 signaling pathway - cell viability counter screen (AID 1159525; calls by dose curve; also: nearly all actives have a fitted effect of over 55% in size). Summed up: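 ME-180 AP-1-bla, 2500 cells/well, Opti-MEM + 0.5% dialyzed FBS; overnight 37 °C; cpd 15-pt titration, 5 h 37 °C; CellTiter-Glo 30 min RT; luminescence read; normalised to TOAB and DMSO controls.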
Assay [9] can be described thus: qHTS assay to identify small molecule agonists of the AP-1 signaling pathway (AID 1159526; calls by dose curve).
The nature of assay [10]: qHTS assay to identify small molecule agonists of the RXR signaling pathway - cell viability counter screen (AID 1159529). Summed up: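 RXR-alpha-UAS-bla HEK 293T cells in medium with 2% charcoal-stripped FBS were pre-incubated 5 hr, then compound-treated 16 hr at 37 C. Viability was read by CellTiter-Glo luminescence in the same wells as the beta-lactamase assay, with tetraoctyl ammonium bromide as positive control.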

A short description of assay [11]: qHTS assay to identify small molecule antagonists of the retinoid acid receptor (RAR) signaling pathway - cell viability counter screen (AID 1159551). Also: nearly all actives have a fitted effect of over 35% in size. Summed up: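 Cytotoxicity counter screen in C3RL4 cells: 6 h compound exposure with 1 uM retinol (final), viability from cellular ATP by luminescence.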
The nature of assay [12]: qHTS assay to identify small molecule antagonists of the retinoic acid receptor (RAR) signaling pathway (AID 1159552; also: nearly all actives have a fitted effect of over 50% in size). Summed up:
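Retinol signaling pathway inhibitors screened in C3RL4 RARE-luciferase reporter cells seeded overnight at 37 C, then compounds added with 1 uM (final) retinol as pathway substrate. After 6 hr at 37 C, luciferase luminescence read after 30 min at room temperature.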

Assay [13] deals with Retinoic acid receptor RXR-alpha (Homo sapiens) (UniProt P19793). Description: qHTS assay to identify small molecule agonists of the RXR signaling pathway (AID 1159527; calls by dose curve; also: nearly all actives have a fitted effect of over 35% in size). Summed up: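 GeneBLAzer RXR-alpha-UAS-bla HEK 293T cells in 2% charcoal-stripped FBS medium were exposed to compounds for 16 hr at 37 C in agonist mode. Beta-lactamase reporter read as 460/530 nm FRET ratio after 2 hr substrate loading.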
Chain of Retinoic acid receptor RXR-alpha (Homo sapiens) (P19793 whole entry, looked up): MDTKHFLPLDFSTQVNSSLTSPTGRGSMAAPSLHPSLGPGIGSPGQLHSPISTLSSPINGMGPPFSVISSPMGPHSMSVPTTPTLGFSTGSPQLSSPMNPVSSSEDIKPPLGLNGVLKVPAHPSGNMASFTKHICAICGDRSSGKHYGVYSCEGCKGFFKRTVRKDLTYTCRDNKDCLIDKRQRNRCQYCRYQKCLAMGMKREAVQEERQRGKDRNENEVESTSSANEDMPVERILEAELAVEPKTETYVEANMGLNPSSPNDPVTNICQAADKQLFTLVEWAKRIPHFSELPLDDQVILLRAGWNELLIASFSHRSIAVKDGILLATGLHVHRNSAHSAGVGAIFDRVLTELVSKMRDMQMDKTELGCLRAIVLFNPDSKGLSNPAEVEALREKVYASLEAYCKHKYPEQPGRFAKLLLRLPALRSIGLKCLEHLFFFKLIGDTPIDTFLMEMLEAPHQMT

Assay [14] is described as follows: qHTS assay to identify small molecule agonists of the endoplasmic reticulum stress response signaling pathway - cell viability counter screen (AID 1159517; calls by dose curve). Summed up: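 Luminescence readout: CellTiter-Glo, 30 min RT, same wells as the ESRE-bla reporter read. HeLa ESRE-bla, 1,500 cells/well, o/n 37 C; cpd 5 hr 37 C/5% CO2.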
Assay [15] can be described thus: qHTS assay to identify small molecule agonists of the retinoic acid receptor (RAR) signaling pathway (AID 1159553). Summed up: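 Agonist activity was scored in C3RL4 cells bearing a retinoic acid response element luciferase construct. Cells were treated with compounds for 6 hr at 37 C, and luciferase signal was measured as luminescence.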

For `C=C(C)[C@@H]1CC=C(C=O)CC1`, the Potency entry in assay [1], in [6], in assay [7], in assay [8], in assay [10] and in assay [11] was “inactive” throughout. In assay [12], the Potency entry is “inactive”. The molecule was classed as inactive in [2], in [3], in [4], in assay [5] and in assay [9].

As to `C[C@@H]1CN(C2CCC(C#N)(c3ccc(F)cc3)CC2)CC[C@]1(C(=O)O)c1ccccc1` (some centres undefined), the Potency entry in [1], in assay [6], in [7], in assay [8], in assay [13] and in [10] was “inactive” throughout. Besides, in assay [11], the Potency entry is “inactive”. The outcome in assay [3], in [4], in assay [5] and in [9] was inactive.

As to `O=C(Nc1ccccc1)N(Cc1ccc(Cl)cc1)C1CCCC1`, the outcome in assay [2], in assay [3], in [5] and in [9] was inactive. Moreover, the Potency entry in [14], in assay [6], in assay [10], in assay [11] and in [15] was “inactive” each time. Further, the Potency in assay [7] is 61.1 µM (active).

As for `CCCCOC(=O)[C@@H](C)Oc1ccc(Oc2ccc(C#N)cc2F)cc1`, the Potency entry in assay [1], in assay [14], in [6], in assay [7], in [8] and in assay [10] was “inactive” each time. In addition, the Potency entry in assay [11] was “inactive”. In addition, the molecule was called inactive in [2], in assay [3] and in [5].

As for `CNC(=O)Oc1cccc(C(C)C)c1`, the Potency entry in assay [1], in assay [14], in [6], in assay [7], in assay [8] and in assay [10] was “inactive” each time. Further, the Potency entry in assay [11] is “inactive”. Besides, the outcome in assay [3], in assay [5] and in assay [9] was inactive.

In the case of `O=C(Nc1ccccc1)c1ccccc1I`, the Potency entry in assay [1], in [6], in assay [7], in assay [8], in [10] and in assay [11] was “inactive” in each case. For the same molecule, the result in [2], in [3], in [5] and in assay [9] was inactive.

As for `CN1CCC(O)(c2ccc(F)cc2)C(C(=O)c2ccc(F)cc2)C1` (centres undefined), the Potency entry in [1], in [6], in [7], in [10] and in assay [11] was “inactive” each time. The outcome in [2], in [3], in assay [5] and in assay [9] was inactive.

For `CC(=O)CC(c1ccc(Cl)cc1)c1c(O)c2ccccc2oc1=O` (centres undefined), the Potency result in assay [1], in [6], in assay [7], in [8], in assay [10] and in assay [11] was “inactive” throughout. The Potency entry in assay [12] and in [15] was “inactive” in each case. Besides, the outcome in assay [2], in assay [3], in assay [5] and in [9] was inactive.

In the case of `CCOP(=S)(OCC)Oc1nc(Cl)n(C(C)C)n1`, the Potency result in [1], in assay [14], in [6], in assay [7], in [8] and in [10] was “inactive” each time. Besides, the Potency entry in assay [11], in assay [12] and in [15] was “inactive” throughout. The molecule was classed as inactive in assay [3], in [5] and in assay [9].

Consider `NC1=NC(=O)C(c2ccccc2)O1` (centres undefined), for which the Potency result in assay [1], in [6], in [7], in [8], in assay [13] and in assay [10] was “inactive” throughout. The Potency result in [11] was “inactive”. For the same molecule, the molecule was classed as inactive in [3], in assay [5] and in assay [9].

Turning to `ClC(Cl)Br`, the Potency entry in assay [1], in [14], in [6], in [8], in assay [13] and in assay [10] was “inactive” in each case. Moreover, the Potency entry in assay [11] and in [15] was “inactive” throughout. Further, the result in [2], in assay [3], in assay [5] and in assay [9] was inactive.

Consider `O=[N+]([O-])c1cccc2cccnc12`, for which the Potency entry in assay [1], in assay [14], in assay [6], in assay [7], in assay [8] and in [10] was “inactive” in each case. In addition, the Potency result in [11] and in assay [15] was “inactive” in each case. The result in [3], in assay [5] and in assay [9] was inactive.

Source of the values: PubChem BioAssay (Tox21).
